{"source": "PubChem BioAssay (NCI)", "note": "Compounds without any hit were thinned out: in the full panel of roughly 83,000, 20% have a hit.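 Values shown are percent growth following 48 h exposure of cells in 96-well plates to a single concentration of compound; below 10 was considered active.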 Active and inactive are the calls of the source.", "data": [{"tested_on": "HL-60(TB) leukemia", "test": "NCI-60 one-dose screen, 48 h (100 = growth as untreated, 0 = no growth, -100 = all killed)", "settings": "10 µM unless noted", "values": [{"smiles": "COc1ccc(C(=O)Cn2c(C(=O)c3ccc(OC)cc3)nc3ccccc32)cc1", "growth": "-50.7% (active)"}, {"smiles": "NC1N=C(SCC(=O)N2CCN(c3cc4c(cc3F)c(=O)c(C(=O)O)cn4C3CC3)CC2)NC(=O)/C1=C/c1ccc(Cl)cc1", "note": "(configuration not stated)", "growth": "102% (inactive)"}, {"smiles": "O=C1/C=C/[C@@H](O)[C@@H]2C[C@@H](O)C[C@H]2/C=C/CCC[C@@H](O)CCO1", "growth": "123% (inactive)"}, {"smiles": "COc1ccc(/C(=N\\N)C(=O)c2ccccc2)cc1", "note": "(tested in a mixture with another compound)", "growth": "77.8% (inactive)"}, {"smiles": "C/C(=C(/c1ccc(Cl)cc1)c1ccc(OCCN2CCCC2)cc1)c1ccccc1", "growth": "70.4% (inactive)"}, {"smiles": "O=C(CCCn1c(=O)c2sc3ccccc3c2n2nnc(-c3ccccc3)c12)NCCc1cnc[nH]1", "growth": "82.9% (inactive)"}, {"smiles": "O=C(/C=C\\c1cccc([N+](=O)[O-])c1)c1ccccc1", "growth": "-43.8% (active)"}, {"smiles": "Cn1c(COC(=O)NCCn2ccnc2)nc2c(N3CCOCC3)nc(-c3ccccc3)nc21", "growth": "-37.5% (active)"}, {"smiles": "O=C(O)c1ccccc1Oc1cc(-c2ccco2)nc(OCCN2CCOCC2)n1", "growth": "105% (inactive)"}, {"smiles": "COc1ccc(-c2cc(C(=O)Nc3nc4cc(C)c(C)cc4s3)nc3cc(-c4ccccc4)nn23)cc1OC", "growth": "98.2% (inactive)"}, {"smiles": "CCCCCCCCCCN1CCC(N2CCCCC2)CC1", "growth": "-57.7% (active)"}, {"smiles": "NC1=Nc2cc(OCCCN3Cc4ccccc4C3)c(OCC3CC3)cc2C12CCCC2", "growth": "62.5% (inactive)"}, {"smiles": "Cn1cc(-c2ccc3c(c2)ncn3-c2ccc(CC(=O)Nc3cc(C(C)(C)C)on3)cc2)cn1", "growth": "67.4% (inactive)"}, {"smiles": "CC(C)=CC(=O)C1C(=O)c2ccccc2C1=O", "growth": "120% (inactive)"}, {"smiles": "O=C(Nc1ccc(Oc2ccc(F)cc2)c(Cl)c1)c1cnccn1", "growth": "21.4% (inactive)"}, {"smiles": "COc1c(NC[C@H]2OC(O)[C@H](O)[C@@H](O)[C@@H]2O)c(=O)c1=O", "note": "(some centres not stated)", "growth": "114% (inactive)"}, {"smiles": "CN1C(=O)N(C)C2C1NN=c1s/c(=C\\c3ccccc3)c(=O)n12", "note": "(configuration not stated)", "growth": "16.9% (inactive)"}, {"smiles": "COc1cc(/C=C/C(=O)CC(=O)/C=C/c2ccc(OC(=O)CCNC34CC5CC(CC(C5)C3)C4)c(OC)c2)ccc1OC(=O)CCNC12CC3CC(CC(C3)C1)C2", "growth": "-24% (active)"}, {"smiles": "CCOC(=O)Nc1ccc2nc(-c3cscn3)[nH]c2c1", "growth": "18.7% (inactive)"}, {"smiles": "Nc1ccc2ccc(NS(=O)(=O)N3CCCCC3)cc2c1", "growth": "2.41% (active)"}, {"smiles": "CC(C)COCC(CN(Cc1ccccc1)c1ccccc1)N1CCCC1", "note": "(configuration not stated)", "growth": "82.4% (inactive)"}, {"smiles": "Cc1ccnc(Nc2nc3ccccc3[nH]2)n1", "growth": "87% (inactive)"}, {"smiles": "O=c1[nH]c(=O)c2[nH]c(=O)[nH]c2[nH]1", "growth": "100% (inactive)"}, {"smiles": "C=CCNCCC#N", "growth": "109% (inactive)"}, {"smiles": "CCC(C)[C@H](NC(=O)Nc1cc(C(F)(F)F)cc(C(F)(F)F)c1)C(=O)N[C@@H](Cc1cn(C)cn1)C(=O)OC", "note": "(some centres not stated)", "growth": "-78.4% [100 µM] (active)"}, {"smiles": "CCCc1cccc(CCC)c1NC(=O)Nc1cc(Cl)cc(Cl)c1", "growth": "101% (inactive)"}, {"smiles": "COc1cc(OC)c(/C=C/C(=O)c2c(O)cc(OC)c(C3CCN(C)CC3)c2OC)c(OC)c1", "growth": "-35.6% (active)"}, {"smiles": "CCN(CC)CC(=O)Nc1ccc2ncnc(Nc3ccc(Oc4cccc(F)c4)c(Cl)c3)c2c1", "growth": "16.2% (inactive)"}, {"smiles": "Cc1ccc(N(CC(=O)Nc2ccc(S(=O)(=O)N3CCC(N4CCCC4)CC3)cc2)S(=O)(=O)c2ccc(Cl)cc2)cc1", "growth": "-51.5% (active)"}, {"smiles": "CCOC(=O)CCC[P+](c1ccccc1)(c1ccccc1)c1ccccc1", "growth": "37.7% (inactive)"}, {"smiles": "O=C1/C=C/[C@@H](O)[C@@H]2C[C@@H](O)C[C@H]2/C=C/CCC[C@H](CCOCc2ccccc2)O1", "growth": "0.107% (active)"}, {"smiles": "Cc1cc(C)c2c(n1)sc1c(Nc3ccc(Cl)cc3)ncnc12", "growth": "-19.1% (active)"}, {"smiles": "c1ccc2cc(Cn3c(-c4cccc5ccccc45)[n+](Cc4ccc5ccccc5c4)c4c5ccccc5c5ccccc5c43)ccc2c1", "growth": "-54.6% (active)"}, {"smiles": "COc1cc(-c2cc(/C=C3\\C(=O)Nc4cc(Cl)ccc43)[nH]n2)cc(OC)c1OC", "growth": "-34.9% (active)"}, {"smiles": "CCOCC[P+](c1ccccc1)(c1ccccc1)c1ccccc1", "growth": "11.7% (inactive)"}, {"smiles": "CN1C2CCC1/C(=C\\c1ccc(Cl)cc1)C(=O)/C2=C/c1ccc(Cl)cc1", "growth": "20.3% (inactive)"}, {"smiles": "COc1cccc2c1C(=O)c1c(O)c3c(c(O)c1C2=O)C[C@](O)(C(=O)CO)C[C@H]3O[C@@H]1C[C@@H](NC(=O)CCCN(C)C2(c3ccc(F)cc3)CC3CCC2C3)[C@H](O)[C@@H](C)O1", "note": "(some centres not stated)", "growth": "76% (inactive)"}]}]}
